{"source": "PubChem BioAssay (EPA / NIEHS)", "note": "Where “and” joins values, the source holds several entries; their conditions need not be identical. Equal values may be shown once. More than one record can exist for a structure, and the calls need not agree. Calls of active or inactive are those of the source. How the source made its calls: active means hit-call score of the fitted dose curve at least 0.9, where 1 is the maximum; inactive means score below 0.9.", "data": [{"assay": "ATG_NRF2_ARE_CIS: Attagene CIS-FACTORIAL HepG2 Assay for human Nuclear Factor Erythroid 2 Related Factor 2 (NFR2) response to Antioxidant Response Elements (ARE) (AID 2282992)", "settings": "HepG2 Attagene ARE/NRF2 reporter, transcription factor activity; actives raise or lower the signal", "experimental": "ATG_CIS is a cell-based, multiplexed-readout assay that uses HepG2, a human liver cell line, with measurements taken at 24 hours after chemical dosing in a 24-well plate.ATG_NRF2_ARE_CIS is one of 52 assay component(s) measured or calculated from the ATG_CIS assay. It is designed to make measurements of mRNA induction, a form of inducible reporter, as detected with fluorescence intensity signals by Reverse transcription polymerase chain reaction (RT-PCR) and Capillary electrophoresis technology.Data from the assay component ATG_NRF2_ARE_CIS was analyzed into 1 assay endpoint. This assay endpoint, ATG_NRF2_ARE_CIS, was analyzed with bidirectional fitting relative to DMSO as the negative control and baseline of activity. Using a type of inducible reporter, measures of mRNA for gain or loss-of-signal activity can be used to understand the reporter gene at the transcription factor-level as they relate to the gene NFE2L2. Furthermore, this assay endpoint can be referred to as a primary readout, because this assay has produced multiple assay endpoints where this one serves a reporter gene function. To generalize the intended target to other relatable targets, this assay endpoint is annotated to the dna binding intended target family, where the subfamily is basic leucine zipper.\nHuman liver HepG2 cells are transiently transfected with multiple reporter transcription units (MRTUs) in 6-well plates using FuGene 6 reagent (Roche; 3 ml FuGene/1 mg DNA). The MRTU constructs are regulated by a cis-regulating element (promoter). […] A major difference between the CIS and TRANS system is that in CIS activities of endogenous TFs are measured, whereas the TRANS assay evaluates changes in activities of exogenous, chimeric NR-Gal4 proteins. […] At the end of 24 hour incubation, total RNA was isolated using TriZol reagent (Invitrogen). The isolated RNA is then reverse-transcribed using oligo(dT) primer and Mo-MLV reverse transcriptase (Invitrogen) with DNAse I (Ambion) treatment for 30 min. The one-tenth of the produced cDNA was amplified by PCR using Taq DNA polymerase (Invitrogen) and two reporter sequence-specific primers. The PCR products were fluorescently labeled by primer extension with 6-arboxyfluorescein (6-FAM) 5'-labeled reporter sequence-specific primer (2 min at 95 C, 20 s at 68 C and 10 min at 72 C) and these products were digested with 5U of HpaI (New England Biolabs) for 2h at 37 C. The fragments were purified using Qiaquick PCR columns (Qiagen), analyzed on an ABI 3130xL genetic analyzer (Applied Biosystems) with peak positions identified by using a set of X-rhodamine (ROX)-labeled MapMarker1000 molecular weight standards (BioVentures). The raw capillary electrophoresis data was processed using Attagraph software (Attagene).", "values": [{"smiles": "O=C(O)C(Cl)Cl", "outcome": "inactive"}, {"smiles": "COP(=O)(O)OC", "outcome": "inactive"}, {"smiles": "Nc1ccc(Sc2ccc(N)cc2)cc1", "AC50": "50.4 µM (active)"}, {"smiles": "c1nc[nH]n1", "outcome": "inactive"}, {"smiles": "ClC(Cl)=C(c1ccc(Cl)cc1)c1ccccc1Cl", "AC50": "35.3 µM (active)"}, {"smiles": "COC(N)=O", "outcome": "inactive"}, {"smiles": "O=C(O)C1C(C(=O)O)C2(Cl)C(Cl)=C(Cl)C1(Cl)C2(Cl)Cl", "note": "(stereo not given)", "outcome": "inactive"}, {"smiles": "CC(Cc1ccc(OCC(=O)O)cc1)NCC(O)c1csc(C(F)(F)F)n1", "note": "(stereo not given)", "outcome": "inactive"}, {"smiles": "CC1=C(C(=O)Nc2ccccc2)S(=O)(=O)CCO1", "AC50": "2.92 µM (active)"}, {"smiles": "Cc1ccc(N)cc1N", "outcome": "inactive"}, {"smiles": "OCC(F)(F)OC(F)(F)C(F)(F)OC(F)(F)C(F)(F)OC(F)(F)CO", "AC50": "33.2 µM (active)"}, {"smiles": "CCCCN(CCCC)SN(C)C(=O)Oc1cccc2c1OC(C)(C)C2", "AC50": "31.6 µM (active)"}, {"smiles": "CC(Cl)CN(C)C", "note": "(stereo not given)", "AC50": "28.4 µM (active)"}, {"smiles": "CC(C)(C)N(NC(=O)c1ccc(Cl)cc1)C(=O)c1ccccc1", "outcome": "inactive"}, {"smiles": "O=C(O)C(F)(F)C(F)(F)C(=O)O", "outcome": "inactive"}, {"smiles": "ClC(Cl)c1ccccc1", "outcome": "inactive"}, {"smiles": "Cc1ccc(C(=O)Cl)cc1", "outcome": "inactive"}, {"smiles": "Nc1ccc(Cl)cc1", "outcome": "inactive"}, {"smiles": "COCCOCCO", "outcome": "inactive"}, {"smiles": "O=c1[nH]c2ccccc2c(=O)o1", "outcome": "inactive"}, {"smiles": "O=C(CBr)OCc1ccccc1", "AC50": "67.8 µM (active)"}, {"smiles": "Nc1ccc2ccccc2c1", "outcome": "inactive"}, {"smiles": "CCCCCCCc1ccc(O)cc1", "AC50": "14.1 µM (active) and 7.28 µM (active) and 7.2 µM (active)", "outcome": "inactive"}, {"smiles": "CCCCOCCOP(=O)(OCCOCCCC)OCCOCCCC", "outcome": "inactive"}, {"smiles": "c1cc2c3c(cccc3c1)CC2", "outcome": "inactive"}, {"smiles": "CC(C)Nc1ccc(Nc2ccccc2)cc1", "AC50": "8.92 µM (active)"}, {"smiles": "ClC(Cl)(Cl)c1ccccc1", "outcome": "inactive"}, {"smiles": "N#C/C=C/c1ccccc1", "outcome": "inactive"}, {"smiles": "COC(=O)C(F)(F)C(F)(F)OC(F)(C(F)(F)F)C(F)(F)OC(F)=C(F)F", "note": "(stereo not given)", "AC50": "4.38 µM (active) and 10.3 µM (active) and 5.16 µM (active)"}, {"smiles": "CSC(C)(C)C=NO", "outcome": "inactive"}, {"smiles": "CCOc1ccc(C(C)(C)COCc2cccc(Oc3ccccc3)c2)cc1", "outcome": "inactive"}, {"smiles": "CCCN(CCC)c1c([N+](=O)[O-])cc(C(C)C)cc1[N+](=O)[O-]", "AC50": "38.4 µM (active)"}, {"smiles": "Cc1cccc(N)c1", "outcome": "inactive"}, {"smiles": "Nc1ccc([N+](=O)[O-])cc1Cl", "outcome": "inactive"}, {"smiles": "Cc1cc(C)c(C(=O)P(=O)(c2ccccc2)c2ccccc2)c(C)c1", "AC50": "4.78 µM (active)"}, {"smiles": "CCOP(=S)(OCC)SCS(=O)(=O)CC", "outcome": "inactive"}, {"smiles": "N#Cc1c(-c2ccc(Cl)cc2)[nH]c(C(F)(F)F)c1Br", "AC50": "0.0823 µM (active)"}, {"smiles": "CCCCc1ccc(O)cc1", "AC50": "66.7 µM (active)"}, {"smiles": "Oc1ccccc1Br", "outcome": "inactive"}]}]}
